Screening results (PubChem)
Pf Dd2 growth: P. falciparum Dd2 growth inhibitors, primary screen, SYBR Green fluorescence, single dose replicates; 94,000 compounds, 2.3% hits; activity change, % at 10 µM; 72 h; active compounds read low; in the data active = activity change below about -80%; inconclusive = no clear call, values can overlap the other calls
C diff growth: C. difficile growth inhibitors, primary screen, HTS. Clostridium difficile clinical isolate growth, OD600, 24 h; active compounds read low. growth activity, negative = inhibition, % at 16 µg/mL (by protocol). 86,000 compounds, 0.25% hits. AID 1259249, 2017;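 active = mean growth activity at or below -80% and every replicate also at or below -80%; inconclusive = mean at or below -80% but some replicate above -80%; inactive = mean growth activity above -80%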;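 note: 0% = DMSO wells and -100% = levofloxacin 16 µg/mL wells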
T cruzi growth-1: T. cruzi intracellular proliferation inhibitors, primary screen, cell-based, beta-gal Tulahuen parasites, NIH3T3 host, luminescence; T. cruzi beta-gal in NIH3T3, GalScreen luminescence, 90 h; inhibition, % at 8.34 µM; 77,000 compounds, 5.9% hits; AID 624255, 2012;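 active = mean inhibition above about 93%, with at least 55% of replicates each passing it, limit read from the data, passing the limit was not always enough; inconclusive = only one of those two conditions holds; inactive = neither condition holds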
T cruzi growth-2: T. cruzi intracellular proliferation inhibitors, confirmation, cell-based, NIH3T3 host, beta-gal parasite, luminescence, cherry-pick. AID 651739, 2012. T. cruzi beta-gal in NIH3T3, GalScreen luminescence, 90 h. 5,600 compounds, 72% hits. inhibition, % at 8.35 µM. shares compounds with T cruzi growth-1;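 active = mean replicate inhibition above about 95% and at least 55% of replicates individually reaching it, limit read from the data; inconclusive = only one of the two criteria is met; inactive = neither criterion is met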
T cruzi growth-3: inhibitors of intracellular T. cruzi replication, confirmation, NIH3T3 host cells, beta-gal parasites, cherry-pick, set 2; shares compounds with T cruzi growth-1; T. cruzi beta-gal in NIH3T3, GalScreen luminescence, 90 h; inhibition, % at 2.09 µM; 5,600 compounds, 21% hits; AID 651740, 2012;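 active = mean inhibition above about 95%, with at least 55% of replicates also reaching it, limit read from the data; inconclusive = meets just one of the two conditions; inactive = meets neither condition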;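 note: plate controls were neutral control median for no effect and positive control median for full effect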
3T3 cytotox: cytotoxicity in mouse NIH/3T3 fibroblasts, confirmation, cytotoxicity control for T. cruzi proliferation inhibitor project, cell-based, cherry-pick, single point. NIH/3T3 viability, CellTiter-Glo ATP luminescence, 90 h. shares compounds with T cruzi growth-1. 5,600 compounds, 14% hits. AID 651742, 2012. cytotoxicity (signal decrease), % at 8.35 µM;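 active = mean signal decrease across replicates above about 35% based on untreated-well scatter, with enough replicates individually passing, limit read from the data; inconclusive = no rule stated though some were filed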;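 note: 0% = median of neutral control wells and 100% = median of positive control wells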
3T3 cytotox 2: NIH/3T3 fibroblast cytotoxicity, confirmation, cytotoxicity control, cell-based, cherry-pick, single point, set 2; shares compounds with T cruzi growth-1; NIH/3T3 viability, CellTiter-Glo ATP luminescence, 90 h; inhibition, % at 24.9 µM; 5,600 compounds, 56% hits; AID 651744, 2012;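 active = mean loss of cell viability signal at or above a set limit, and enough replicates individually reaching it; inconclusive = meets only the mean limit or only the replicate share; inactive = meets neither condition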;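 note: 0% = median of neutral control wells and 100% = median of positive control wells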
Numbers without * were called inactive; ? = inconclusive; . = not tested or not shown; ! = not active in a repeat. A selection: hits, their analogues and other compounds. The true share with any hit is near 6.8%.

SMILES	Pf Dd2 growth	C diff growth	T cruzi growth-1	T cruzi growth-2	T cruzi growth-3	3T3 cytotox	3T3 cytotox 2
COc1ccc(NC(=O)Nc2cccc3c2O[C@H](CN(C)S(=O)(=O)c2ccc(C)cc2)[C@H](C)CN([C@@H](C)CO)C3=O)cc1	-48	-4	48	.	.	.	.
O=C(c1ccc2c(c1)OCO2)N1CC[C@@H]2[C@H]1c1cc(C#Cc3ccccc3)ccc1N[C@@H]2CO	-10	1	93*	107*	31	-26	17
C[C@@H]1CN([C@@H](C)CO)C(=O)c2cccc(NC(=O)c3cnccn3)c2O[C@H]1CN(C)C(=O)Nc1cccc2ccccc12	-21	0	14	.	.	.	.
O=S(=O)(c1ccccc1)N1CCCCN2[C@H](C1)[C@H](c1ccc(C#Cc3ccccc3)cc1)[C@@H]2CO	-64	6	?	101*	78	?	105*
C[C@@H]1CN([C@@H](C)CO)C(=O)c2cc(NC(=O)C3CC3)ccc2O[C@@H]1CN(C)Cc1ccc2c(c1)OCO2	17	-3	70	.	.	.	.
C[C@@H]1CN([C@@H](C)CO)C(=O)c2cccc(NC(=O)Nc3ccc(C(F)(F)F)cc3)c2O[C@@H]1CN(C)Cc1ccc(Oc2ccccc2)cc1	-72	-96*	124*	87	111*	60*	105*
COc1cccc(S(=O)(=O)N(C)C[C@@H]2OCc3cn(nn3)CCCC(=O)N([C@@H](C)CO)C[C@@H]2C)c1	-8	-1	-110	.	.	.	.
C/C=C/c1ccc([C@H]2[C@@H](CO)N(C(=O)NC3CCCC3)[C@H]2C#N)cc1	18	-1	51	.	.	.	.
C[C@H]1CN([C@@H](C)CO)S(=O)(=O)c2ccc(C3=CCCCC3)cc2O[C@@H]1CN(C)Cc1ccncc1	-62	12	121*	96*	97*	53*	102*
C[C@H]1CN([C@@H](C)CO)C(=O)c2cc(C#CCc3ccccc3)cnc2O[C@@H]1CN(C)CC1CCCC1	-88*	-1	109*	103*	?	19	103*
N#C[C@@H]1[C@@H](c2ccc(C#CC3CC3)cc2)[C@H](CO)N1C(=O)c1cccc(F)c1	-55	9	97*	105*	110*	20	12
COC(=O)C[C@@H]1C[C@@H]2c3cc(N(C)C)ccc3O[C@@H]2[C@@H](CO)O1	2	-1	-26	.	.	.	.
CC(C)NC(=O)Nc1ccc2c(c1)C(=O)N([C@@H](C)CO)C[C@H](C)[C@H](CN(C)C)O2	7	1	7	.	.	.	.
C/C=C/c1ccc2c(c1)O[C@@H](CN(C)C(=O)Nc1cccc(F)c1)[C@@H](C)CN([C@@H](C)CO)S2(=O)=O	-31	4	-53	.	.	.	.
C[C@H](CO)N1C[C@H](C)[C@@H](CN(C)C(=O)Nc2ccc(C(F)(F)F)cc2)OCCCC[C@H](C)Oc2ccc(NC(=O)Nc3ccc(C(F)(F)F)cc3)cc2C1=O	-75	1	112*	112*	109*	-8	1
CC(C)CC#Cc1cnc2c(c1)C(=O)N([C@H](C)CO)C[C@@H](C)[C@H](CN(C)S(=O)(=O)c1cccs1)O2	-10	-8	82	.	.	.	.
CC(C)NC(=O)Nc1ccc2c(c1)C(=O)N([C@H](C)CO)C[C@@H](C)[C@H](CN(C)C(=O)NC(C)C)O2	-1	-2	10	.	.	.	.
C[C@H]1CCCCO[C@H](CN(C)C(=O)Nc2cccc3ccccc23)[C@@H](C)CN([C@@H](C)CO)C(=O)c2cc(NS(=O)(=O)c3ccc(Cl)cc3)ccc2O1	-66	-12	?	97*	119*	-26	-10
COc1cccc(S(=O)(=O)N(C)C[C@H]2OCc3cn(nn3)CCCC(=O)N([C@@H](C)CO)C[C@@H]2C)c1	9	1	116*!	18	10	-8	-7
COc1cccc(NC(=O)N(C)C[C@@H]2Oc3cc(C#CC4(O)CCCC4)ccc3S(=O)(=O)N([C@H](C)CO)C[C@H]2C)c1	-26	9	.	.	.	.	.
COc1cccc(-c2ccc([C@H]3[C@@H](C#N)N(C(=O)c4ccccn4)[C@@H]3CO)cc2)c1	-23	-1	81	.	.	.	.
C[C@@H]1CN([C@H](C)CO)S(=O)(=O)c2ccc(/C=C/c3ccccc3)cc2O[C@@H]1CN(C)C(=O)c1ccccc1	-61	5	123*	105*	77	79*	79*
Cc1noc(C)c1NC(=O)N(C)C[C@H]1OCCCC[C@@H](C)Oc2ccc(NC(=O)NC3CCCCC3)cc2C(=O)N([C@@H](C)CO)C[C@H]1C	-33	4	13	.	.	.	.
Cc1ccc(S(=O)(=O)N(C)C[C@@H]2Oc3ncc(C#CCC(C)C)cc3C(=O)N([C@H](C)CO)C[C@H]2C)cc1	-66	-6	122*!	103*	65	5	85*
N#C[C@@H]1[C@@H](c2ccc(C3=CCCCC3)cc2)[C@@H](CO)N1C(=O)NC1CCCC1	-44	-7	.	.	.	.	.
SMILES	Pf Dd2 growth	C diff growth	T cruzi growth-1	T cruzi growth-2	T cruzi growth-3	3T3 cytotox	3T3 cytotox 2
CC(=O)N(C)C[C@H]1Oc2cc(C#Cc3ccccn3)ccc2S(=O)(=O)N([C@H](C)CO)C[C@H]1C	-3	-20	42	.	.	.	.
C[C@@H]1CN([C@H](C)CO)C(=O)c2cc(C#CCc3ccccc3)cnc2O[C@H]1CN(C)CC1CCOCC1	-63	-4	-62	.	.	.	.
COc1cccc(C(=O)Nc2ccc3c(c2)C(=O)N(C)[C@@H]2CC[C@@H](CC(=O)NCC(F)(F)F)O[C@@H]2CO3)c1	-8	-6	-28	.	.	.	.
C/C=C/c1ccc([C@H]2[C@@H](CO)N(C(=O)Nc3ccccc3F)[C@H]2C#N)cc1	-2	-2	105*	87	56	10	48*
CCC(=O)N1CCCCN2[C@H](C1)[C@@H](c1ccc(C#Cc3ccccc3F)cc1)[C@@H]2CO	-9	-6	100*	100*	61	50*	105*
C[C@@H]1CCCCO[C@@H](CN(C)Cc2ccc(C(=O)O)cc2)[C@H](C)CN([C@H](C)CO)C(=O)c2cc(NC(=O)Nc3ccc(C(F)(F)F)cc3)ccc2O1	23	-5	42	.	.	.	.
CCN1[C@@H]2c3ccc(-c4ccccc4)c(=O)n3C[C@H]1[C@H](CO)[C@H]2C(=O)NCc1ccccc1	9	1	58	.	.	.	.
CCCN(C)C[C@H]1Oc2cc(C#Cc3cccc(F)c3)ccc2S(=O)(=O)N([C@H](C)CO)C[C@@H]1C	.	12	110*	112*	56	1	104*
CC(C)C#Cc1cnc2c(c1)C(=O)N([C@H](C)CO)C[C@H](C)[C@H](CN(C)C(=O)Cc1ccncc1)O2	-55	2	72	.	.	.	.
CC(C)CC#Cc1ccc([C@H]2[C@@H](CO)N3C(=O)CN(C(=O)NC4CCCCC4)C[C@H]23)cc1	-39	-11	.	.	.	.	.
